Bioassay records from PubChem BioAssay.
Sampled rows, rich in hits. Any-hit rate of the full collection: about 6.6%.
HepG2 viability: counter-screen for TGF-b inhibitors: cytotoxicity in HepG2 cells. HepG2 CAGA-GFP viability, ATP luminescence, 18 h. Potency, µM (top dose mostly 46.1 µM), for inactives: at the top dose activity change, negative = cytotoxicity, most hits filed as cytotoxic. actives 0.76% (n = 410,000)
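CellTiter-Glo luminescence gave cytotoxicity after 18 hours at 37 degrees C. The cells were HepG2 CAGA-GFP in 1% FBS DMEM, stimulated with 500 pg/mL TGF-beta after compound addition. %Activity was normalised to no-cell wells (complete cell-killing) and DMSO (no toxicity), and curves were fitted and classified.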
KB-V1 cytotox: kills drug-selected multidrug resistant KB-V1 cells | Potency, µM (titrated, usually from 46.1 µM), most hits filed as cytotoxic | KB-V1 MDR cells viability, CellTiter-Glo, 72 h | actives 3.4% (n = 400,000); also: % is scaled to controls: 0 for no effect and ±100 for the full control effect; nearly all actives have a fitted effect of over 60% in size
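In this primary screen, KB-V1 cells overexpressing P-gp are incubated with library compounds (lowest to highest concentration) for 72 h at 37 degrees C before a luminescent ATP viability read.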
HT1080NT lethal: kills 2HG-producing HT-1080-NT fibrosarcoma cells. actives 1.6% (n = 360,000). HT-1080-NT fibrosarcoma viability, CellTiter-Glo ATP luminescence, 48 h. Potency, µM (series often up to 46.1 µM), for the others: at the top dose activity, negative = less viability, hits mostly cytotoxic;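 also: NT is the 2HG producing partner of a matched IDH1 knockdown line; 0% = DMSO-treated cells and -100% = media-only wells without cells; nearly all actives have a fitted effect of over 55% in size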
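Compounds were tested in concentration-response format on HT-1080-NT cells for 48 hours at 37 degrees C. Cell viability came from CellTiter-Glo luminescence; curves were classified by r2, response magnitude and activity.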
KB-3-1 cytotox: KB-3-1 parental cell cytotoxicity; KB-3-1 viability, CellTiter-Glo ATP luminescence, 72 h; AID 1347075; actives 1.4% (n = 400,000); Potency, µM (highest dose often 46.1 µM), most hits filed as cytotoxic; also: % is scaled to controls: 0 for no effect and ±100 for the full control effect; nearly all actives have a fitted effect of over 60% in size
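Cytotoxicity in the drug-sensitive parental line KB-3-1 was scored as loss of CellTiter-Glo luminescence following 72 h incubation with compound. Values come from curve fitting of normalized concentration-response data.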
TGFb SMAD3 inh: TGF-b pathway inhibition | Potency, µM (highest dose often 46.1 µM), for inactives: top-dose activity, negative = inhibition, hits mostly inhibitors | HepG2 CAGA-GFP TGF-b/SMAD3 reporter, GFP fluorescence, 18 h; TGF-beta stimulated, 500 pg/mL final | actives 1.2% (n = 410,000) | AID 588855; also: % is scaled to controls: 0 for no effect and ±100 for the full control effect; nearly all actives have a fitted effect of over 65% in size
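Inhibition of TGF-beta-driven CAGA-GFP reporter expression in HEPG2 cells is measured by cellular GFP fluorescence after 18 h stimulation with 500 pg/mL recombinant TGF-beta in 1% FBS medium at 37 degrees C.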
HT1080 IDH1KD tx: toxicity to HT-1080 IDH1 knockdown cells (counter line); HT-1080 IDH1 knockdown viability, ATP luminescence, 48 h; Potency, µM (doses to about 46.1 µM), for the others: top-dose activity, negative = toxicity, actives largely listed as cytotoxic; actives 2% (n = 360,000); AID 686971;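 also: 0% = DMSO wells and -100% = cell-free medium wells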
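After a 2 h attachment period, IDH1KD HT-1080 cells took pin-transferred compound for 48 h at 37 °C; ATP-based luminescence after 10 min room-temperature reagent incubation reported viability.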
Numbers without * were called inactive. Calls follow the shape of the dose curve; as a rule, active = well fitted curve in the direction sought with a large enough effect; inconclusive = small, poorly fitted or top-dose-only effect, or another doubt; inactive = no such curve, though single readings can be large; an effect the other way counts as inactive or inconclusive. Potency is read from the fitted curve at half-maximal effect.

What do the screens show for `COc1ccc(N(CC(=O)Nc2cc(Cl)ccc2OC)S(=O)(=O)c2c(C)noc2C)cc1`?
HepG2 viability: -27%; KB-V1 cytotox: 3.3µM*; HT1080NT lethal: inconclusive; KB-3-1 cytotox: 4.6µM*; TGFb SMAD3 inh: 0%; HT1080 IDH1KD tx: 12µM*

What do the screens show for `CC(NC(=O)Nc1ccc(Cl)c(Cl)c1)C(c1ccccc1)N1CCOCC1` (stereo not given)?
HepG2 viability: -51%; KB-V1 cytotox: inconclusive; HT1080NT lethal: 23µM*; KB-3-1 cytotox: inactive; TGFb SMAD3 inh: inconclusive; HT1080 IDH1KD tx: inconclusive

What do the screens show for `CN1CCN(Cn2cc(/C=C/C(=O)c3ccccc3)c3ccccc32)CC1`?
HepG2 viability: -59%; KB-V1 cytotox: inconclusive; HT1080NT lethal: 5%; KB-3-1 cytotox: inactive; TGFb SMAD3 inh: 13µM*; HT1080 IDH1KD tx: 0%

What do the screens show for `CCc1ccc(NC(=O)N2CCN(c3nnc(C)c4c(C)n(-c5ccc(Cl)cc5)nc34)CC2)cc1`?
HepG2 viability: 4%; KB-V1 cytotox: inactive; KB-3-1 cytotox: inconclusive; TGFb SMAD3 inh: -3%

Results for Cn1c(N)c(C#N)c2c(c1=S)CSC(C)(C)C2 ?
HepG2 viability: -8%; KB-V1 cytotox: inactive; HT1080NT lethal: -2%; KB-3-1 cytotox: inactive; TGFb SMAD3 inh: 4%; HT1080 IDH1KD tx: -1%

Results for O/N=C/c1ccc(OCc2ccccc2)c(Br)c1 ?
HepG2 viability: -1%; KB-V1 cytotox: 12µM*; HT1080NT lethal: -21%; KB-3-1 cytotox: inconclusive; TGFb SMAD3 inh: 10%; HT1080 IDH1KD tx: -14%

Results for CCOc1ccc(NC(=O)CN2C(=O)COc3ccc(S(=O)(=O)Nc4ccccc4)cc32)cc1 ?
HepG2 viability: -29%; KB-V1 cytotox: inactive; KB-3-1 cytotox: inactive; TGFb SMAD3 inh: inconclusive

What do the screens show for `CCC(C)NC(=O)CSc1nc2ccsc2c(=O)n1-c1ccc(OC)cc1` (stereo not given)?
HepG2 viability: -20%; KB-V1 cytotox: inactive; HT1080NT lethal: 3%; KB-3-1 cytotox: inactive; TGFb SMAD3 inh: -16%; HT1080 IDH1KD tx: 0%

Results for CCCCCCCCCCn1ccc(=N)cc1 ?
HepG2 viability: -49%; KB-V1 cytotox: inconclusive; HT1080NT lethal: inconclusive; KB-3-1 cytotox: 2.3µM*; TGFb SMAD3 inh: inconclusive; HT1080 IDH1KD tx: 10µM*

What do the screens show for `CS(=O)(=O)/C(C#N)=C/c1c(-c2ccccc2)nc2n1CCS2`?
HepG2 viability: -6%; KB-V1 cytotox: inactive; HT1080NT lethal: 13%; KB-3-1 cytotox: inactive; TGFb SMAD3 inh: 1%; HT1080 IDH1KD tx: 15%

How did OC1CCN(c2cc(-c3ccccc3)nc3cc(-c4ccc(F)cc4)nn23)CC1 do in these assays?
HepG2 viability: -19%; KB-V1 cytotox: inactive; HT1080NT lethal: 10%; KB-3-1 cytotox: inactive; TGFb SMAD3 inh: -4%; HT1080 IDH1KD tx: 2%

Results for CC(C)OCCCNC(=O)c1ccc2c(c1)NC(=O)c1ccccc1S2 ?
HepG2 viability: -28%; KB-V1 cytotox: inconclusive; HT1080NT lethal: -11%; KB-3-1 cytotox: inactive; TGFb SMAD3 inh: inconclusive; HT1080 IDH1KD tx: inconclusive

How did COc1ccc(OC)c(NC(=O)c2[nH]c(C)c(C(C)=O)c2C)c1 do in these assays?
HepG2 viability: -6%; KB-V1 cytotox: 16µM*; HT1080NT lethal: -4%; KB-3-1 cytotox: inactive; TGFb SMAD3 inh: -9%; HT1080 IDH1KD tx: -4%

How did CCC(C)(C)NC(=O)C(c1sccc1C)N(Cc1ccco1)C(=O)c1csnn1 (stereo not given) do in these assays?
HepG2 viability: 6%; KB-V1 cytotox: inactive; HT1080NT lethal: 2%; KB-3-1 cytotox: inactive; TGFb SMAD3 inh: 1%; HT1080 IDH1KD tx: -2%

Results for Cc1csc2c(NCCCN3CCOCC3)ncnc12 ?
HepG2 viability: 6%; KB-V1 cytotox: inactive; HT1080NT lethal: 2%; KB-3-1 cytotox: inactive; TGFb SMAD3 inh: -10%; HT1080 IDH1KD tx: 0%

What do the screens show for `CNc1cncc(-c2cnn(CC(C)C)c2)n1`?
HepG2 viability: 13%; KB-V1 cytotox: inactive; HT1080NT lethal: 5%; KB-3-1 cytotox: inactive; TGFb SMAD3 inh: 0%; HT1080 IDH1KD tx: 4%

Results for Cc1ccccc1NC(=O)Cn1nnc(-c2ccc(CN3CCC(C)CC3)cc2)n1 ?
HepG2 viability: 0%; KB-V1 cytotox: inconclusive; HT1080NT lethal: -7%; KB-3-1 cytotox: inactive; TGFb SMAD3 inh: -25%; HT1080 IDH1KD tx: 0%

What do the screens show for `COc1ccc(/C=C(/C(=O)c2ccc(Cl)cc2Cl)n2cncn2)cc1`?
HepG2 viability: -10%; KB-V1 cytotox: inactive; HT1080NT lethal: -3%; KB-3-1 cytotox: inactive; TGFb SMAD3 inh: -10%; HT1080 IDH1KD tx: -2%

What do the screens show for `Cc1csc(N(C)C(=O)CSc2nnc(COc3cccc4ccccc34)o2)n1`?
HepG2 viability: -8%; KB-V1 cytotox: inconclusive; HT1080NT lethal: 6.3µM*; KB-3-1 cytotox: inactive; TGFb SMAD3 inh: inconclusive; HT1080 IDH1KD tx: inconclusive

Results for CCCCCc1c(-c2ccccc2)ncn1CCc1ccccc1OC ?
KB-V1 cytotox: 15µM*; HT1080NT lethal: inconclusive; KB-3-1 cytotox: inconclusive; HT1080 IDH1KD tx: inconclusive

Results for O=C(NC(=S)Nc1cc(Cl)ccc1Cl)c1ccco1 ?
HepG2 viability: -1%; KB-V1 cytotox: inactive; HT1080NT lethal: 1%; KB-3-1 cytotox: inactive; TGFb SMAD3 inh: 5%; HT1080 IDH1KD tx: 6%

Results for CCOC(=O)C1=C(N)n2c(s/c(=C\c3ccco3)c2=O)=C(C(=O)OCC)C1c1ccco1 (stereo not given) ?
HepG2 viability: 4%; KB-V1 cytotox: 4.6µM*; HT1080NT lethal: 16µM*; KB-3-1 cytotox: 16µM*; TGFb SMAD3 inh: 9%; HT1080 IDH1KD tx: 7.9µM*

Results for Oc1ccc(Cl)cc1C1C=C(c2ccc3c(c2)OCO3)NC(c2ccc(Br)cc2)N1 (stereo not given) ?
HepG2 viability: -11%; KB-V1 cytotox: inactive; KB-3-1 cytotox: inactive; TGFb SMAD3 inh: -16%

What do the screens show for `CCc1ccccc1Nc1nn2c(=O)c3ccc(C(=O)NC(C)c4ccccc4)cc3nc2s1` (stereo not given)?
HepG2 viability: -12%; KB-V1 cytotox: inconclusive; KB-3-1 cytotox: inconclusive; TGFb SMAD3 inh: 7%

What do the screens show for `O=C(NN=Cc1ccccc1)C(Oc1ccccc1)c1ccccc1` (stereo not given)?
HepG2 viability: -23%; KB-V1 cytotox: inactive; HT1080NT lethal: -5%; KB-3-1 cytotox: inactive; TGFb SMAD3 inh: -19%; HT1080 IDH1KD tx: -4%

How did COc1ccccc1/C=C1\CCCC2=C1Nc1nnnn1C2c1ccccc1OC (stereo not given) do in these assays?
HepG2 viability: -35%; KB-V1 cytotox: 8.2µM*; HT1080NT lethal: -16%; KB-3-1 cytotox: inconclusive; TGFb SMAD3 inh: 13µM*; HT1080 IDH1KD tx: inconclusive

Results for Cc1ccc(-c2noc(CNC(=O)c3ccc(Br)o3)n2)cc1 ?
HepG2 viability: -20%; TGFb SMAD3 inh: inconclusive
